The test system of one assay is CRL-7250. The assay is described as follows: Cytotoxic Profiling of Annotated Libraries Using Quantitative High-Throughput Screening (AID 1296008). Also: potency is read from the fitted curve at half-maximal effect. As to max response: % is scaled to controls: 0 for no effect and ±100 for the full control effect. The following applies: Five cell lines viability, CellTiter-Glo ATP luminescence, 48-72 h; max response: hits give low values. The method in brief: (§1)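 Compounds were pin-transferred onto cells and incubated 48 or 72 hr at 37 degree Celsius, 95% humidity. CellTiter-Glo was added, plates sat 10 min at room temperature, then ATP-coupled luminescence was imaged as the viability read-out.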

Another assay has as its system HEK293. Described as above. The following applies: Five cell lines viability, CellTiter-Glo ATP luminescence, 48-72 h; max response: hits give low values. The method in brief:
as §1

For assay [1], the system named is HaCat. The description is as above. To be noted: Five cell lines viability, CellTiter-Glo ATP luminescence, 48-72 h; max response: hits give low values. In a few lines:
as §1
For orientation: In ATP-based viability assays light output follows the ATP content of the culture.

A further assay concerns KB-3-1. The assay is described as above. The following applies: Five cell lines viability, CellTiter-Glo ATP luminescence, 48-72 h; max response: hits give low values. The method in brief: as §1
A further assay relates to NIH3T3. The assay is described as above. To be noted: Five cell lines viability, CellTiter-Glo ATP luminescence, 48-72 h; max response: hits give low values. The method in brief:
as §1

Assay [2] concerns HACAT. The assay is described as follows: qHTS assay to identify novel small-molecules to repurpose for Merkel cell carcinoma treatment (AID 1296009). To be noted: MCC and control cell lines, CellTiter-Glo viability, 72 h; series mostly up to 44.8 µM. The method in brief: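 Cells exposed to NPC (8-point) and MIPE (11-point) compound dilutions for 72 hr at 37 degree celsius; viability read by CellTiter-Glo luminescence, normalized to no-cell and DMSO in-plate controls.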

Molecules are shown by their SMILES. Inconclusive results are not listed. Unmarked numbers belong to inactive results. The source made the active and inactive calls. Calls follow the shape of the dose curve; as a rule, active = well fitted inhibition curve with a large enough effect; inconclusive = small, poorly fitted or top-dose-only effect; inactive = flat fitted curve, though single readings scatter.
Also: nearly all actives have a fitted effect of over 60% in size.

For the compound `CSc1ccc(C(=O)N[C@@H]2CCCC[C@@H]2NC(=O)CNC(=O)c2cc(C(F)(F)F)ccc2NC(=O)NC(C)C)cc1`, the max response in the assay on CRL-7250 is -1.98%; in the assay on HEK293, -11.3%; with HaCat [1], -8.38%; in the assay with KB-3-1, -4.76%; in the assay on NIH3T3, 0.151%.
The corresponding values for `COC(=O)CCC(=O)OC[C@]1(C)CCC[C@@]2(C)C3CC[C@]4(C)C=CC3(CCC12)C4` (stereo partly specified) are -4.15%, -2.92%, 1.33%, 2.37% and -0.0416%.
`CC1(C)CC[C@]2(C(=O)O[C@@H]3O[C@H](CO[C@@H]4O[C@H](CO)[C@@H](O)[C@H](O)[C@H]4O[C@@H]4O[C@H](CO)[C@@H](O)[C@H](O)[C@H]4O)[C@@H](O)[C@H](O[C@@H]4O[C@H](CO)[C@@H](O)[C@H](O)[C@H]4O)[C@H]3O)CC[C@]3(C)C(=CCC4[C@@]5(C)CC[C@@H](O)[C@@](C)(C(=O)O[C@@H]6O[C@H](CO)[C@@H](O)[C@H](O)[C@H]6O)C5CC[C@]43C)[C@@H]2C1` (stereo partly specified): the compound was called inactive with CRL-7250 and in the assay on KB-3-1. Also, the max response in the assay on HEK293 is -9.43%; in the assay with HaCat [1] it was -7.02%; with NIH3T3 it was 1.8%.
Consider `CC(C)C(C#N)O[C@@H]1O[C@H](CO[C@@H]2O[C@@H](C)[C@H](O)[C@@H](O)[C@H]2O)[C@@H](O)[C@H](O)[C@H]1O` (stereo partly specified), for which the max response was -4.82% with CRL-7250; 0.693% in the assay with HEK293; -12% in the assay with HaCat [1]; -1.19% in the assay on KB-3-1; -15% in the assay on NIH3T3.
`CCN1CCN(Cc2ccc(NC(=O)c3ccc(C)c(NC(=O)c4cncc(-c5cccs5)c4)c3)cc2C(F)(F)F)CC1`: the Potency with CRL-7250 was 461 nM (active); with HEK293, 1300 nM (active); with HaCat [1] it was 920 nM (active); in the assay with KB-3-1, 14600 nM (active); in the assay on NIH3T3, 1160 nM (active).
On to `C[C@@H]1O[C@@H](O[C@@H]2[C@@H](O)[C@H](O[C@H]3CC[C@@]4(C)C(CC[C@]5(C)C4CC=C4[C@@H]6CC(C)(C)CC[C@]6(C(=O)O[C@@H]6O[C@H](CO)[C@@H](O)[C@H](O)[C@H]6O)CC[C@]45C)C3(C)C)O[C@H](C(=O)O)[C@H]2O)[C@H](O)[C@H](O)[C@H]1O` (stereo partly specified), for which the call with CRL-7250 and in the assay with HaCat [1] was inactive. The max response in the assay with HEK293 is 3.46%; in the assay with KB-3-1, 4.23%; with NIH3T3 it was 4.82%. The outcome in the assay on HACAT [2] is “inactive [at 9.27 µM]”.
For `C=C1C(=O)OC2CC3(C)C(CC12)C(C)=CC(O)C3OC(C)=O` (stereo unspecified), the max response in the assay with CRL-7250 is -3.42%; with HEK293, -3.84%; in the assay on HaCat [1] it was 3.89%; in the assay with NIH3T3, -1.8%. Also, in the assay with KB-3-1, the compound was classed as inactive.
On to `CC(=O)c1c(O)cc(O[C@@H]2O[C@H](CO)[C@@H](O)[C@H](O)[C@H]2O)cc1O`, for which the max response is -2.16% with CRL-7250, 1.76% with HEK293, -1.69% with HaCat [1] and 1.77% in the assay on NIH3T3. Besides, the result in the assay on KB-3-1 was inactive.
In the case of `CC(C)c1ccc2c(c1)C(=O)CC1[C@@](C)(C(=O)O)CCC[C@]21C` (stereo partly specified), the max response in the assay on CRL-7250 is 2.88%; in the assay on HEK293, 3.51%; with HaCat [1], -7.44%; in the assay with KB-3-1, -10.5%; in the assay on NIH3T3, 0.286%.
In the case of `CC/C=C\CC1C(=O)C=CC1(CCCCCCCC(=O)O)OC(C)=O` (stereo unspecified), the max response in the assay with CRL-7250 is -0.322%; with HEK293, 2.73%; in the assay with HaCat [1] it was 3.46%; with NIH3T3, 4.26%. Also, in the assay on KB-3-1, the call was inactive.
In the case of `Cc1cnc(NC(=O)Nc2cc(Br)c(C)cc2OCC2CNCCO2)cn1` (stereo unspecified), the Potency in the assay on CRL-7250 was 13000 nM (active); in the assay on HEK293, 1300 nM (active); in the assay with KB-3-1, 14600 nM (active); in the assay on NIH3T3, 2310 nM (active). For the same compound, the max response in the assay on HaCat [1] was -19%.
Regarding `CC1=C(CCC(C)CC(=O)O)[C@@]2(C)CCCC(C)(C)C2CC1=O` (stereo partly specified), the max response in the assay with CRL-7250 is 3.13%; with HEK293, 0.185%; in the assay with HaCat [1], -7.07%; in the assay with KB-3-1 it was -1.22%; with NIH3T3, -3.99%.
In the case of `NCCCNc1ccc(Nc2nccc(Nc3cc(C4CC4)[nH]n3)n2)cc1`, the Potency was 731 nM (active) in the assay with CRL-7250; 1030 nM (active) with HEK293; 4610 nM (active) in the assay with HaCat [1]; 820 nM (active) with KB-3-1; 5800 nM (active) in the assay on NIH3T3.
For the compound `CC(O)CCC1C(CO[C@@H]2O[C@H](CO)[C@@H](O)[C@H](O)[C@H]2O)CC(O)CC1(C)C` (stereo partly specified), the result in the assay on CRL-7250 was inactive. The max response in the assay on HEK293 was 1.92%; in the assay with HaCat [1] it was -5.9%; in the assay on KB-3-1, 8.38%; in the assay on NIH3T3, -8.75%.
Take `CC(C)=CCCC1(C)C=Cc2c(c(C)cc3c2[nH]c2ccccc23)O1` (stereo unspecified): the max response with CRL-7250 was -19.1%; with HEK293, -24.1%; with HaCat [1] it was 3.9%; with KB-3-1, 6.53%; in the assay on NIH3T3, -4.99%.
Consider `C[C@@H]1O[C@@H](O[C@H]2[C@H](O)[C@@H](O[C@@H]3O[C@H](CO)[C@@H](O)[C@H](O[C@@H]4O[C@H](CO)[C@@H](O)[C@H](O)[C@H]4O)[C@H]3O)[C@H](O[C@H]3CC[C@@]4(C)C(=CC[C@@H]5C4CC[C@@]4(C)C5C[C@@H]5OC6(CC[C@@](C)(CO[C@@H]7O[C@H](CO)[C@@H](O)[C@H](O)[C@H]7O)O6)[C@@H](C)[C@@H]54)C3)O[C@@H]2CO)[C@H](O)[C@H](O)[C@H]1OC1OC(CO)C(O)C(O)C1O` (stereo partly specified), for which the max response is -6.48% in the assay with CRL-7250, -4.6% with HEK293, -1.18% in the assay with HaCat [1] and -4.4% in the assay with NIH3T3. Further, the result in the assay on KB-3-1 was inactive.
